# Screening results from PubChem BioAssay.
# Shown is part of a subset that was picked to be rich in hits.
# TTR transcr act – TTR transcription activators in neuroblastoma reporter cells, primary screen, cell-based, luminescence, SH-SY5Y, TTR promoter Gaussia luciferase. 100% = recombinant luciferase protein wells. activation, % at 16.7 µM. actives 1.3% (n = 92,000);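 active = activation above the mean of all tested compounds plus 3 SD, cut at about 9.5% in these data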;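 note: cells exposed to compounds for one day before reading; 0% = median of all test compound wells on the plate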
# HuH7 TTR inh – TTR promoter reporter inhibitors in hepatoma cells, counter-screen for TTR transcription activator project, cell-based, luminescence, HuH7 hepatoma | shares compounds with TTR transcr act | HuH7 TTR promoter-Gaussia luciferase reporter | inhibition, % at 16.7 µM | actives 4% (n = 1,100) | AID 1117279, 2014;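 active = average inhibition above the solvent-only control wells' mean plus 3 SD, cut at about 15% in these data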;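 note: 0% = cells with DMSO only and 100% = cells with inhibitor control FD; inhibitors lower well luminescence so higher value means more inhibition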
# TTR act confirm – TTR transcription activators, retest, confirmation, cell-based, luminescence, SH-SY5Y, triplicate; shares compounds with TTR transcr act; SHSY5Y TTR promoter Gaussia luciferase; 100% = purified Lucia enzyme wells, no cells; activation, % at 16.7 µM; 1,100 tested, under 10 active; AID 1117280, 2014;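 active = mean activation above a set limit taken from the earlier primary screen, cut at about 11% in these data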;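 note: 0% = DMSO-treated cells and 100% = recombinant Lucia luciferase without cells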
# The depositor's hits bear a star.
SMILES,TTR transcr act,others
Cc1ccc(NC(=O)CSc2nc(N)cc(=O)[nH]2)cc1S(=O)(=O)N1CCCCCC1,1,
CCN(CC)CCNC(=O)C(=O)Nc1cc2c3c(c1)CC(=O)N3CCC2,6,
C[C@@H]1CN([C@@H](C)CO)C(=O)c2cc(N(C)C)ccc2O[C@@H](C)CCCCO[C@@H]1CN(C)S(=O)(=O)c1cccs1,14*,HuH7 TTR inh=-6;TTR act confirm=0
CCOC(=O)c1c(CN2CCCCC2)oc2ccc(OC)cc12,-1,
C=CCC1c2cccc(C(=O)O)c2C(=O)N1c1ccc(F)cc1 (stereo not given),12*,HuH7 TTR inh=8;TTR act confirm=0
CC(C)(C)S(=O)N1Cc2cc(C(=O)NCc3ccc4c(c3)OCO4)nc(-c3cccc(-c4ccccc4)c3)c2[C@@H]1CCO (stereo not given in full),1,
Cc1ccc(-c2nc3ncccn3c2NC(=O)c2ccccc2)cc1,0,
COc1cc2c(cc1OC)C1=NC(=O)CN1C(SCc1ccc(C)cc1)=N2,-2,
CC(C)C[C@H](NC1(C(=O)NCCc2c[nH]c3ccccc23)CCN(C)CC1)C(=O)NCCCc1ccccc1,-1,
COc1ccc2[nH]cc(C(=O)CN3CCC(C)CC3)c2c1,0,
COc1ccc(CNC2CCC23CCC(C)CC3)cc1OC (stereo not given),2,
CCn1ncc(/C=N\NC(=O)c2csc3ccccc23)c1C,15*,HuH7 TTR inh=18*;TTR act confirm=-1
COc1ccccc1C(=O)NC1CCCCN(Cc2ccc(Cl)cc2)C1=O (stereo not given),0,
O=C(c1ccco1)N1CCN(C(c2ccc(F)cc2)c2nnnn2CC2CCCO2)CC1 (stereo not given),11*,HuH7 TTR inh=-6;TTR act confirm=0
C=CCN1C(=O)[C@H](CC(=O)N2CCCC2)[C@@]2(C(=O)OCC)CCCC=C12,2,
Cc1ccc(SCc2nc(N)nc(Nc3ccccc3C)n2)cc1C,6,
CCOC(=O)[C@@H]1[C@H]2COc3ccc(Br)cc3[C@@H]2N2C(=O)N(c3ccc(Cl)cc3)C(=O)[C@@]12C,0,
CC1=C(C(=O)N(C(C)C)C(C)C)CC(CC(=O)NCCCCc2ccccc2)C(=O)N1CCCN1CCCC1=O (stereo not given),0,
